The text below walks through data of ChEMBL document CHEMBL1157539, “Thousands of chemical starting points for antimalarial lead identification” (Nature, 2010).

Common to all, as to format: functional
Assay [1] deals with Plasmodium falciparum. Description: GSK_TCMDC: Inhibition of Plasmodium falciparum 3D7 in whole red blood cells, using parasite LDH activity as an index of growth. Test compounds present at 2uM.
In assay [2] the test system is Plasmodium falciparum. Description: GSK_TCMDC: Inhibition of Plasmodium falciparum Dd2 in whole red blood cells, using parasite LDH activity as an index of growth. Test compounds present at 2uM.
For the next assay, the system named is HepG2. Description: GSK_TCMDC: Percent inhibition of human HepG2 cell line. Test compounds present at 10uM.

Structures are written as SMILES.

By Inhibition is commonly meant how much of the control response was suppressed. Higher therefore signals a strong effect. `COc1ccc(CN2CCC(NCc3cccc([N+](=O)[O-])c3)CC2)cc1.O=C(O)C(F)(F)F`: the results for the Inhibition in the assay on Plasmodium falciparum [1], with Plasmodium falciparum [2] and in the assay with HepG2 were 92%, 3% and 6%, respectively.
In the same order, the values of `C=C1C(C(=O)OCC)=CN(CC)c2cc(O[C@H]3CCN(C(=O)OC(C)(C)C)C3)ccc21` are 98%, 75% and 9%.
For the compound `O=C(NC1CCCc2ccccc21)C1CCCN(C(=O)c2ccc(O)c(-c3ccc(Cl)c(Cl)c3)c2)C1` (configuration not stated), the Inhibition in the assay on Plasmodium falciparum [1] is given as 88%; with Plasmodium falciparum [2], 54%; with HepG2 it was 0%.
Take `CN1CCC(N(Cc2ccc(-c3ccc(C(F)(F)F)cc3)cc2)C(=O)Cn2c(SCc3cccc(F)c3F)cc(=O)c3c2CCC3)CC1.O=C(O)C(O)C(O)C(=O)O`: the Inhibition was 89% in the assay on Plasmodium falciparum [1], 83% in the assay on Plasmodium falciparum [2] and 50% in the assay with HepG2.
Taken in the same sequence, the figures for `CCN(CCCN1CCCCC1)c1cc(C)nc(Nc2cc(Cl)ccc2C)n1.O=C(O)C(F)(F)F` were 99%, 37% and 36%.
Taken in the same sequence, the figures for `OCCN1CCN(c2nc(Nc3cccc(F)c3)c3cnn(-c4ccccc4)c3n2)CC1` were 100%, 76% and 89%.
In the same order, the values of `Cc1cc(Nc2ccc(Cl)cc2)n2nc(C(F)(F)F)nc2n1` are 97%, 95% and 5%.
As for `Cl.Clc1cccnc1N1CCN(c2ncccc2Cl)CC1`, the Inhibition is 97% with Plasmodium falciparum [1], 0% in the assay with Plasmodium falciparum [2] and 2% with HepG2.
In the case of `CCCCCCCC/C=C\CCCCCCCC(=O)NCc1ccc(O)c(OC)c1` [OLVANIL], the Inhibition in the assay with Plasmodium falciparum [1] is listed as 96%; in the assay with Plasmodium falciparum [2] it was 93%; with HepG2, 0%.
Turning to `CCc1c(C)nc(-n2nc(C)cc2NC(=O)CC(c2ccccc2)c2ccccc2)[nH]c1=O`, the Inhibition was found to be 97% in the assay with Plasmodium falciparum [1], 98% in the assay on Plasmodium falciparum [2] and 41% in the assay on HepG2.
For the compound `COc1ccc2nccc([C@@H](O)CN3CCC(NCc4cc5oc(=O)[nH]c5cc4F)CC3)c2c1.O=C(O)C(=O)O`, the Inhibition in the assay on Plasmodium falciparum [1] stood at 99%; in the assay with Plasmodium falciparum [2] it was 4%; with HepG2, 0%.
As for `O=C(NC12CC3CC(CC(C3)C1)C2)C(=O)c1c[nH]c2ccccc12`, the Inhibition is 97% in the assay with Plasmodium falciparum [1], 2% in the assay with Plasmodium falciparum [2] and 16% in the assay with HepG2.
Consider `CCN(C1CCCCC1)S(=O)(=O)c1ccc(OC)c(N2CCN(C(=O)C(Cl)(Cl)Cl)CC2)c1`, for which the values for the Inhibition in the assay on Plasmodium falciparum [1], in the assay with Plasmodium falciparum [2] and in the assay with HepG2 were 100%, 85% and 0%, respectively.
Taken in the same sequence, the figures for `COc1cc2nc(NCCC(C)C)n3nc(-c4ccccc4)nc3c2cc1OC` were 94%, 97% and 0%.
As to `CC(C)(C)c1ccc(N2C(N)=NC(N)=NC2(C)C)cc1Cl.Cl`, the Inhibition in the assay on Plasmodium falciparum [1] came to 94%; with Plasmodium falciparum [2], 3%; in the assay on HepG2 it was 51%.
Consider `COc1ccccc1CCNc1nc(C)cc(NCCC(=O)NCCOc2ccccc2)n1.O=C(O)C(F)(F)F`, for which the values for the Inhibition in the assay on Plasmodium falciparum [1], in the assay on Plasmodium falciparum [2] and in the assay with HepG2 were 85%, 14% and 11%, respectively.
`COc1cc(Nc2nccc(N3CCC(NC(=O)Nc4cc(C)ccc4C)C3)n2)cc(OC)c1OC` (configuration not stated): the Inhibition with Plasmodium falciparum [1] is given as 91%; in the assay with Plasmodium falciparum [2], 52%; in the assay with HepG2, 13%.
`CCN(CC)CCNC(=O)c1ccc(NC(=O)c2cn(-c3ccccc3)nc2-c2cccs2)cc1`: the values for the Inhibition with Plasmodium falciparum [1], in the assay with Plasmodium falciparum [2] and with HepG2 were 100%, 94% and 30%, respectively.
Consider `Cl.NC(=O)c1cccc(Nc2nccc(Nc3ccc4[nH]c(-c5ccccc5)cc4c3)n2)c1`, for which the Inhibition in the assay with Plasmodium falciparum [1] was found to be 100%; in the assay on Plasmodium falciparum [2] it was 98%; in the assay with HepG2, 28%.
In the same order, the values of `CCN(CC)CCOc1ccc(C(O)(C#CC(O)(c2ccc(OCCN(CC)CC)cc2)c2ccc([N+](=O)[O-])cc2)c2ccc([N+](=O)[O-])cc2)cc1` (configuration not stated) are 98%, 97% and 55%.
Regarding `CCCS(=O)(=O)c1nc(S(=O)(=O)c2ccc(Cl)cc2)c(N2CCCCC2)s1`, the Inhibition in the assay on Plasmodium falciparum [1] stood at 87%; in the assay on Plasmodium falciparum [2], 34%; in the assay with HepG2 it was 3%.
As for `CN1CCN(CC(=O)Nc2cccc(-c3ccc(-c4nc5cc(F)ccc5[nH]4)cc3)c2)CC1`, the Inhibition was found to be 100% with Plasmodium falciparum [1], 98% with Plasmodium falciparum [2] and 20% in the assay with HepG2.
Taken in the same sequence, the figures for `NC(=O)c1ccc(-c2ccc3ccnc(N)c3c2)cc1.O=C(O)C(F)(F)F` were 100%, 98% and 56%.
Taken in the same sequence, the figures for `Clc1ccc2c(N3CCCNCC3)ccnc2c1` were 100%, 99% and 11%.
In the same order, the values of `O=C(NCC1CCN(CC2CCCCC2)C1)c1cc(-c2cccc(Cl)c2)cs1.O=C(O)C(F)(F)F` (configuration not stated) are 85%, 8% and 51%.
For the compound `CC(C)COc1ccc(Cl)cc1Cc1ccc(-c2nc3ccc(C(F)(F)F)cc3[nH]2)o1`, the Inhibition in the assay with Plasmodium falciparum [1] was 97%; in the assay with Plasmodium falciparum [2], 51%; in the assay on HepG2, 14%.
Taken in the same sequence, the figures for `FC(F)(F)c1ccc2c(C=Cc3ccncc3)c[nH]c2c1` were 98%, 76% and 0%.
As to `Clc1ccc(CNCC2CCN(CC3CCCCC3)CC2)cc1Cl`, the Inhibition with Plasmodium falciparum [1] is recorded as 92%; in the assay on Plasmodium falciparum [2], 6%; in the assay on HepG2, 18%.
Taken in the same sequence, the figures for `O=C(CCc1cccnc1)Nc1cccc(-c2ccc(-c3nc4cc(C(F)(F)F)ccc4[nH]3)s2)c1` were 89%, 13% and 35%.
Take `CNC(=O)c1cc(S(=O)(=O)N2CCN(c3ccccn3)CC2)cs1`: the Inhibition is reported as 99% with Plasmodium falciparum [1], 100% in the assay on Plasmodium falciparum [2] and 0% in the assay on HepG2.
Take `Cl.c1ccc(-c2cc(NCCCCCCCCNc3cc(-c4ccccc4)nc4ccccc34)c3ccccc3n2)cc1`: the Inhibition is 100% with Plasmodium falciparum [1], 72% in the assay with Plasmodium falciparum [2] and 36% in the assay on HepG2.
In the same order, the values of `CCC(C)c1ccc(NC(=O)c2ccc(S(=O)(=O)Nc3ccc(OC)c(N4CCN(CC5CC5)CC4)c3)cc2)cc1.O=C(O)C(F)(F)F` (configuration not stated) are 94%, 17% and 24%.
Regarding `COc1cc(OC)cc(C(=O)Nc2nc(-c3ccccn3)cs2)c1`, the Inhibition in the assay on Plasmodium falciparum [1] is given as 97%; with Plasmodium falciparum [2] it was 72%; in the assay on HepG2 it was 47%.
On to `COc1ccnc(NCCCNCc2cn(S(=O)(=O)c3ccccc3)c3ccccc23)c1`, for which the Inhibition in the assay with Plasmodium falciparum [1] was found to be 99%; in the assay on Plasmodium falciparum [2], 18%; with HepG2 it was 57%.
Taken in the same sequence, the figures for `CN(C(=O)/C=C/c1ccccc1F)C1CCN(CCCCCNC(=O)/C=C/c2ccc(Cl)c(Cl)c2)CC1` were 89%, 59% and 73%.
For the compound `CCCCCCCN1CC[C@@H](CCCc2ccnc3ccc(OC)cc23)[C@@H](CCN)C1.O=C(O)C(=O)O`, the figures for the Inhibition with Plasmodium falciparum [1], with Plasmodium falciparum [2] and in the assay on HepG2 were 100%, 11% and 50%, respectively.
Taken in the same sequence, the figures for `CN(Cc1ccc(-c2ccc(C(F)(F)F)cc2)cc1)C(=O)Cn1c(CCc2cccc(F)c2F)cc(=O)c2ccc(OCC3CCCN3C)cc21.O=C(O)C(O)C(O)C(=O)O` (configuration not stated) were 87%, 37% and 100%.
Regarding `O=C(/C=C/c1ccc(Cl)c(Cl)c1)NCCCCCN1CCCN(C(=O)Nc2ccc(F)c(Cl)c2)CC1`, the results for the Inhibition in the assay with Plasmodium falciparum [1], with Plasmodium falciparum [2] and in the assay with HepG2 were 95%, 0% and 31%, respectively.
Taken in the same sequence, the figures for `CCNc1cc(C)nc(Nc2ccc(NC(=O)C3CCCC3)cc2)n1` were 99%, 69% and 13%.
In the same order, the values of `Cn1ccnc1CNC(=O)c1ccc(-c2ccc(-c3nc4cc(C(F)(F)F)ccc4[nH]3)s2)cc1` are 100%, 43% and 40%.
Taken in the same sequence, the figures for `COc1cc(Cc2cnc(N)nc2N)ccc1OCc1ccc(-c2csnn2)cc1` were 97%, 0% and 33%.
Consider `Cc1cccc(CC2CC(=O)N(c3ccc([N+](=O)[O-])cc3)C2=O)c1` (configuration not stated), for which the Inhibition worked out at 95% in the assay with Plasmodium falciparum [1], 1% with Plasmodium falciparum [2] and 11% with HepG2.
In the case of `CCCCCOc1ccc(N2C(N)=NC(N)=NC2(C)C)cc1.Cl`, the Inhibition in the assay with Plasmodium falciparum [1] is 97%; in the assay on Plasmodium falciparum [2] it was 0%; in the assay on HepG2, 24%.
In the same order, the values of `Cc1noc(C)c1-c1cccc(CNCc2ccc(-c3ccc(-c4nc5cc(F)ccc5[nH]4)cc3)cc2)c1.O=C(O)C(F)(F)F` are 100%, 92% and 23%.
Regarding `CC(C)C[C@H](NC(=O)OC(C)(C)C)C(=O)Nc1ccc(Cc2ccc(NC(=O)[C@H](CC(C)C)NC(=O)OC(C)(C)C)cc2)cc1`, the Inhibition came to 94% in the assay with Plasmodium falciparum [1], 88% with Plasmodium falciparum [2] and 0% in the assay with HepG2.
Taken in the same sequence, the figures for `CCCCc1ccc(C(=O)NC2CCN(C[C@H](O)c3ccnc4ccc(OC)cc34)CC2)cc1` were 91%, 22% and 24%.
Taken in the same sequence, the figures for `Cc1ccc(S(=O)(=O)NC2CCN(CCNC(=O)Nc3cc(C)nc4ccccc34)C2)cc1` (configuration not stated) were 97%, 42% and 0%.
Turning to `Cc1ccccc1NC(=S)NC1CCN(CCCCCNC(=O)/C=C/c2ccc(Cl)c(Cl)c2)CC1`, the Inhibition with Plasmodium falciparum [1] was 99%; in the assay with Plasmodium falciparum [2] it was 7%; with HepG2, 14%.
Taken in the same sequence, the figures for `Fc1cccc(COc2ccc(Nc3ncnc4sc(C#C[C@H]5CC[C@H](CNCC(F)(F)F)N5)cc34)cc2Cl)c1` were 100%, 51% and 10%.
